Screens: PubChem, National Center for Advancing Translational Sciences (NCATS)
This is a sample that favours compounds with a hit; in the whole collection about 5.5% have one here.
RORgamma inh: qHTS for inhibitors of ROR gamma transcriptional activity | Nuclear receptor ROR-gamma (Mus musculus), P51450 | Drosophila S2 Gal4-RORgamma UAS-luciferase reporter, 20 h | Potency, µM (top dose mostly 53.6 µM), without a hit: at the highest dose activity change, negative = inhibition, most hits filed as inhibitors | hit rate 5.4% among 310,000; note: potency is the fitted concentration of half-maximal effect; % is set by controls: 0 for no effect and ±100 for the full control effect; nearly all actives have a fitted effect of over 60% in size
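A Gal4/UAS one-hybrid system in insect cells: metallothionein-promoter Gal4–ROR gamma fusion plus Photinus luciferase reporter. Copper sulfate 700 uM final, 20 hr ambient incubation, luminescent detection after 10 min with reagent.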
MBNL1 CUG block: qHTS Assay for Inhibitors of MBNL1-poly(CUG) RNA binding. Muscleblind-like protein 1 (Homo sapiens), Q9NR56. TR-FRET MBNL1-His/biotin-(CUG)12 binding, 665/545 ratio. Potency, µM (series often up to 57.5 µM), for inactives: at the highest dose activity change, negative = inhibition, actives largely listed as inhibitors. hit rate 0.036% among 280,000. AID 2675, 2010; active = well fitted inhibition curve with a large enough effect in the signal ratio, with a control signal flat, not every such curve was filed as active; inconclusive = small, poorly fitted or top-dose-only effect, or effect the other way, or a change in a side signal; inactive = no such curve, though single readings can be large or run the other way; the % refers to the signal ratio; note: potency is the fitted concentration of half-maximal effect; % is set by controls: 0 for no effect and ±100 for the full control effect
Target sequence (Q9NR56 whole entry, looked up): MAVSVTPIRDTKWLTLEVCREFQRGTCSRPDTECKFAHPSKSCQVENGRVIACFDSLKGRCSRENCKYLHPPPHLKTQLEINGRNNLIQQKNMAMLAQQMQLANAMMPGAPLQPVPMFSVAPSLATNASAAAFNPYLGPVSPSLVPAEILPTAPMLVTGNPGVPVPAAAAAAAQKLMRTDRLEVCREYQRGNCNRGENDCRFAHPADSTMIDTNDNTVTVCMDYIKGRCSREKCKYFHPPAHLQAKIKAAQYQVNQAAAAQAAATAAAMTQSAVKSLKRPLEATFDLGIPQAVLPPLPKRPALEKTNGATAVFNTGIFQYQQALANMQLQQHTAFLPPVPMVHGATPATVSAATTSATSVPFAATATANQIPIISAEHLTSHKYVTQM
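Inhibition of protein-RNA binding appears as loss of TR-FRET between terbium anti-His antibody on MBNL1-His and streptavidin-XL665 on biotin-(CUG)12. Activity is normalized to buffer-only and uninhibited-complex controls.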
CtBP-E1A blk: qHTS Assay for Inhibitors of the CtBP/E1A Interaction | AID 651724, 2012 | CtBP / adenovirus E1A interaction (AlphaScreen) | activity change, % (no concentration beside the values) | hit rate 0.49% among 340,000 | AlphaScreen GST-E1A/His-CtBP binding, 1536-well; stronger effect = lower value; in the data active = activity change below about -65%; inconclusive = mostly about -30% to -63%; note: % is set by controls: 0 for no effect and ±100 for the full control effect
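GST-E1A and His-tagged CtBP (125 nM each as 5X stock) were preincubated with pin-transferred compound for 2 h at 37 °C in the dark, then glutathione donor and nickel acceptor beads were added for 1 h before AlphaScreen reading.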
Six1-Eya2 inh: qHTS Assay for Inhibitors of the Six1/Eya2 Interaction. Homeobox protein SIX1 (Homo sapiens) + Protein phosphatase EYA2 (Homo sapiens), …. AlphaScreen GST-Six1/His-Eya2 binding, biochemical; stronger effect = lower value. activity change, % (concentration not given with the values). hit rate 0.56% among 360,000. AID 651725, 2012; in the data active = activity change below about -65%; inconclusive = mostly about -30% to -63%; note: % is set by controls: 0 for no effect and ±100 for the full control effect
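Compounds are tested against tagged Six1 and Eya2 proteins bridged by glutathione donor and nickel acceptor beads; after a one-hour incubation at 37 °C without light, AlphaScreen emission is recorded.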
CBFb-RUNX1 inh: qHTS Assay for Compounds Blocking the Interaction Between CBF-beta and RUNX1 for the Treatment of Acute Myeloid Leukemia; Runt-related transcription factor 1 (Homo sapiens) + Core-binding factor subunit beta …; AlphaScreen CBFb-His/RUNX1-biotin binding, biochemical; Potency, µM (titrated, usually from 59.8 µM), inactives show at the top dose activity, negative = inhibition, hits mostly inhibitors; 230,000 tested, under 10 active; AID 1477, 2009; note: % of control where 0% means no effect
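Inhibition was taken as any reduction in AlphaScreen signal from the CBF-beta–RUNX1 pair (His and biotin tags, 30 nM each), measured after compound (15 min) and bead (90 min) incubations at room temperature.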
VP16 counter: VP16 counterscreen qHTS for inhibitors of ROR gamma transcriptional activity; Drosophila S2 Gal4-VP16 UAS-luciferase, luminescence, 20 h; Potency, µM (highest dose often 53.6 µM), inactives show at the highest dose activity, negative = inhibition, most hits filed as inhibitors; hit rate 3.5% among 310,000; AID 2546, 2010;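 note: Gal4-VP16 expression switched on by copper sulfate through the metallothionein promoter; potency is the fitted concentration of half-maximal effect; % is set by controls: 0 for no effect and ±100 for the full control effect; nearly all actives have a fitted effect of over 50% in size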
The depositor's hits bear a star; ? = inconclusive; . = no result given; ! = not confirmed by another sample; [ ] = remark or other dose. Unless noted, calls come from the whole dose curve; as a rule, active = well fitted curve in the direction sought with a large enough effect; inconclusive = small, poorly fitted or top-dose-only effect, or another doubt; inactive = no such curve, though single readings can be large; an effect the other way counts as inactive or inconclusive.

SMILES	RORgamma inh	MBNL1 CUG block	CtBP-E1A blk	Six1-Eya2 inh	CBFb-RUNX1 inh	VP16 counter
COc1ccc(CN2CCCC(C(=O)c3ccccc3SC)C2)cc1O (stereo not given)	-1%	0%	.	-10	1%	8%
CN(C)P(=O)(NC(=O)c1cccn1C)N(C)C	8%	6%	-6	0	9%	12%
C[C@]1(O)CCC2C3CC[C@@H]4CC(=O)CC[C@]4(C)C3CC[C@@]21C (stereo not given in full)	.	.	8	-1	.	.
CSc1ccccc1C(=O)C1CCCN(Cc2ccccn2)C1 (stereo not given)	11µM*	-3%	-28	-3	-6%	-23%
O=C(N/N=C/c1c(O)n(Cc2ccc(F)cc2)c(=S)[nH]c1=O)c1ccncc1	?	.	-67*	?	?	-10%
CC(C)(C)C(=O)C1C(=O)c2ccccc2C1=O	?	.	.	.	9%[21.7 µM]	?
CCOC(=O)CC(SP(=O)(OC)OC)C(=O)OCC (stereo not given)	0%	.	.	.	-12%[21.7 µM]	-14%
Oc1cccc2nc3ccccc3nc12	?	.	?	?	-5%	5µM*
CC1CC2CCC(O2)C(C)C(=O)OC(C)CC2CCC(O2)C(C)C(=O)OC(C)CC2CCC(O2)C(C)C(=O)OC(C)CC2CCC(O2)C(C)C(=O)O1 (stereo not given)	0.11µM*	.	.	.	13%	0.5µM*
O=c1[nH]sc2cc(F)ccc12	2.2µM*	-14%	4	13	2%	2.8µM*
COc1cc2c(cc1OC)[C@@H]1C(=O)c3ccc4c(c3OC1CO2)CC(C(C)C)O4 (stereo not given in full)	0.1µM*	.	.	.	.	8.9µM*
O=C1C(Cl)=C(Cl)C(=O)C(Cl)=C1Cl	4.5µM*	.	.	.	?	?
CCC1CN2CCC1CC2C(O)c1ccnc2ccccc12 (stereo not given)	6%	.	.	.	-2%[21.7 µM]	-6%
O=C(c1ccc(Cl)cc1)C1CCCN(Cc2cccc3cnccc23)C1 (stereo not given)	?	9%	-2	-6	-7%	35µM*
Nc1cccc(Cl)c1	14%	.	.	.	7%[21.7 µM]	-15%
CC1CCC2(OC1)OC1CC3C4CC[C@@H]5CC(O)CC[C@@]5(C)C4CC(=O)[C@]3(C)C1C2C (stereo not given in full)	-12%	.	.	.	20%	4%
Fc1ccc(C(OCCN2CCN(C/C=C/c3ccccc3)CC2)c2ccc(F)cc2)cc1	.	.	.	.	-2%	.
O=c1[nH]c(=O)n(Cc2ccco2)c(O)c1C=NCc1ccco1	27%	-21%	-1	-1	1%	-8%
O=c1[nH]c(=O)n(CCC2=CCCCC2)c(O)c1/C=N/Nc1ccccc1	?	-1%	-6	0	-4%	20µM*
C[C@H]1O[C@@H](O[C@H]2[C@@H](O)C[C@H](O[C@H]3[C@@H](O)C[C@H](O[C@H]4CC[C@@]5(C)[C@H](CC[C@@H]6[C@@H]5CC[C@]5(C)[C@@H](C7=CC(=O)OC7)CC[C@]65O)C4)O[C@@H]3C)O[C@@H]2C)C[C@H](O)[C@@H]1O	1.6µM*	10%	-22	6	7%	-12%
CCCN(CCC)[C@@H]1CCc2c(OC)cccc2[C@@H]1C	-15%	.	.	.	25%	19%
CN1CCN(c2ncc3ncc(=O)n(C)c3n2)CC1	22%	.	.	.	.	-3%
CCCCCCCC/C=C\CCCCCCCC(=O)OC[C@@H](COP(O)(O)=S)OC	1%	.	.	.	-22%	-4%
Cc1nc2ccccc2c(=O)n1-c1ccc(Br)cn1	25%	.	-3	15	1%	4%
CC[C@]1(O)CC(O[C@@H]2CC(N(C)C)C(O)C(C)O2)c2c(cc3c(c2O)C(=O)c2c(O)cccc2C3=O)C1C(=O)OC (stereo not given in full)	2.2µM*	.	.	.	-7%	4.5µM*
SMILES	RORgamma inh	MBNL1 CUG block	CtBP-E1A blk	Six1-Eya2 inh	CBFb-RUNX1 inh	VP16 counter
CN1C(=O)[C@]23CC4=CC=C[C@H](O)[C@H]4N2C(=O)[C@@]1(CO)SS3	0.045µM*	.	.	.	22%	0%
C=CC(=O)OCCN(C)C	-7%	.	.	.	12%[21.7 µM]	-15%
O=C(N/N=C/c1c(O)n(C2CCCCC2)c(=S)[nH]c1=O)c1ccccc1	5.6µM*	-12%	-18	-5	.	?
Cn1cnc([N+](=O)[O-])c1Sc1ccc([N+](=O)[O-])cc1	11µM*	?	5	-3	-3%	?
O=C(CCN1CCN(c2ccccc2)CC1)c1ccc(Br)cc1	35µM*	-2%	.	-10	.	?
CN1CCN(Cc2nc3ccccc3n2C)CC1	-12%	3%	-16	-18	2%	-6%
CN1CCN(C(=O)COc2ccc(-c3nc4ccccc4s3)cc2)CC1	5µM*	8%	7	-7	1%	10µM*
CCN(CC)C(=O)c1ccc(NC(=O)CCCSc2ccccc2)cc1	-13%	2%	-9	8	1%	5%
Cc1cccc(C)c1NC1=NCCCS1	10µM*!	2%	0	0	?	-2%
CCC(=NCCO)c1c(O)n(C2CCCCC2)c(=O)[nH]c1=O	9%	0%	8	0	4%	-1%
CC1OC(O[C@@H]2C(O)CC(O[C@@H]3C(O)C[C@@H](OC4CC[C@]5(C)[C@H](CC[C@H]6[C@@H]5CC[C@]5(C)C(C7=CC(=O)OC7)C(O)C[C@@]65O)C4)OC3C)OC2C)CC(O)C1O (stereo not given in full)	2.2µM*	.	.	.	.	-3%
CN(CC(=O)N[C@H](CO)Cc1ccccc1)C(=O)[C@H](CCS(C)=O)NC(=O)[C@@H](N)Cc1ccc(O)cc1 (stereo not given in full)	.	.	.	.	12%	.
CCn1ccnc1CN1CCCC(C(=O)c2cc(C)c(OC)c(C)c2)C1 (stereo not given)	2.5µM*	-10%	.	-7	4%	11µM*
Oc1ccc(Cl)c(Cl)c1	33%	.	1	5	5%[21.7 µM]	-5%
C/C(=N\NC(N)=S)C12CC3CC(CC(C3)C1)C2	1.8µM*	-1%	12	-5	-6%	2.5µM*
COC[C@H]1OC(=O)c2coc3c2[C@@]1(C)C1=C(C3=O)[C@H]2CCC(=O)[C@@]2(C)C[C@H]1OC(C)=O	?	.	.	.	21%[21.7 µM]	?
Cc1cc(OC(=O)N(C)C)nn1C(=O)N(C)C	-1%	.	.	.	23%	4%
CC(C)(C)P(=O)(NCc1ccccc1)c1ccccc1 (stereo not given)	-10%	2%	0	4	-3%	-4%
CC(=O)[C@@H]1CC[C@H]2[C@@H]3CC[C@@H]4CC(=O)CC[C@]4(C)[C@H]3CC[C@]12C	.	.	.	.	12%	.
CCOC(=O)N1CCN(C(=O)c2ccc3c(=O)n(CCC4=CCCCC4)c(=S)[nH]c3c2)CC1	-26%	-8%	3	7	-2%	14µM*
O=C(c1ccc(Cl)cc1)C1CCCN(Cc2ccc3ncccc3c2)C1 (stereo not given)	?	-13%	5	7	2%	7.1µM*
